ALOX12 inh = inhibitors of human 12S-lipoxygenase ALOX12. P18054. 580,000 tested, 1.1% active. Potency, µM (series often up to 108 µM), for the others: top-dose activity change, negative = inhibition, actives largely listed as inhibitors. purified 12hLO, xylenol orange hydroperoxide absorbance; also: % is scaled to controls: 0 for no effect and ±100 for the full control effect
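Purified human 12hLO at 150 nM in 25 mM Hepes, 0.01% Triton X-100, pH 7.0, preincubated 15 min at room temperature with compound. Reaction started with 40 uM arachidonic acid, 30 min at room temperature. Hydroperoxide measured by Fe-xylenol orange, 573/405 nm absorbance ratio.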
BAZ2B block = blocks human BAZ2B. 360,000 tested, 4.4% active. AID 504333. Q9UIF8. Potency, µM (doses to about 114 µM), without a hit: at the highest dose activity change, negative = inhibition, most hits filed as inhibitors. AlphaScreen BAZ2B-H3K14Ac peptide displacement; also: % is scaled to controls: 0 for no effect and ±100 for the full control effect; nearly all actives have a fitted effect of over 60% in size
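In this displacement format the biotinylated H3(5-23) peptide acetylated at Lys14 serves as ligand at 50 nM, with BAZ2B at 50 nM in PBS pH 7.4 containing 0.01% Tween-20. Donor and acceptor beads are 10 ug/mL final.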
HP1b chromo inh = HP1-beta chromodomain-methylated histone interaction inhibition | Potency, µM (top dose mostly 114 µM), for inactives: at the highest dose activity change, negative = inhibition, usual class: inhibitors | 390,000 tested, 0.56% active | AlphaScreen HP1-beta / biotin-H3K9me3 peptide binding; also: nearly all actives have a fitted effect of over 70% in size
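Compound inhibition of the preformed complex between 50 nM HP1-beta and 50 nM biotinylated H3K9me3 peptide was read by AlphaScreen. Buffer was PBS pH 7.4 with 0.01% Tween-20. Incubations ran 30 min at room temperature, with 10 ug/mL donor/acceptor beads.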
PLK1 PBD block = blocks phosphopeptide binding to human PLK1 polo-box domain; Potency, µM, for inactives: max response, negative = inhibition, most hits filed as inhibitors; P53350; 360,000 tested, 2.8% active; Plk1 PBD binding of FITC phosphopeptide, fluorescence polarization; also: series mostly up to about 57 µM; % is scaled to controls: 0 for no effect and ±100 for the full control effect; nearly all actives have a fitted effect of over 65% in size
JMJD2A Tudor inh = inhibitors of human JMJD2A Tudor domain | O75164 | AlphaScreen JMJD2A-Tudor / H3K4me3 peptide binding | Potency, µM (top dose mostly 114 µM), for inactives: top-dose activity change, negative = inhibition, most hits filed as inhibitors | 390,000 tested, 4.4% active | AID 504339; also: % is scaled to controls: 0 for no effect and ±100 for the full control effect; nearly all actives have a fitted effect of over 50% in size
G9a block = inhibitors of human histone lysine methyltransferase G9a; AID 504332; 350,000 tested, 8.8% active; G9a H3K9 monomethylation, AlphaScreen, 2 h; Potency, µM (highest dose often 102 µM), without a hit: at the highest dose activity, negative = inhibition, usual class: inhibitors; also: % is scaled to controls: 0 for no effect and ±100 for the full control effect; nearly all actives have a fitted effect of over 75% in size
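Enzyme 20 nM + cpd, 15 min RT; add b-H3K9 pep 500 nM / SAM 20 uM; 2 h RT; anti-H3K9me1 Ab 0.5 ug/mL + SA donor / anti-rabbit acceptor beads 20 ug/mL each, 10 min; AlphaScreen read.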
* marks the source's active call; other numbers are inactive results; u = inconclusive; x = not tested or not shown; [ ] = remark or other dose. The list is not random: actives were taken first. Their share in the collection is about 9%. Calls follow the shape of the dose curve; as a rule, active = well fitted curve in the direction sought with a large enough effect; inconclusive = small, poorly fitted or top-dose-only effect, or another doubt; inactive = no such curve, though single readings can be large; an effect the other way counts as inactive or inconclusive. Potency is read from the fitted curve at half-maximal effect.

SMILES | ALOX12 inh | BAZ2B block | HP1b chromo inh | PLK1 PBD block | JMJD2A Tudor inh | G9a block
O=S(=O)(O)c1cccc2c(N=Nc3ccc(O)c4ncccc34)cccc12 | x | 22µM* | 22µM* | 21µM* | 25µM* | 10µM*
O=C(NCc1ccccn1)c1ccc2ccccc2c1 | 16% | x | x | x | x | x
CCn1c(C)cc(/C=C2\NC(=O)N(Cc3ccccc3)C2=O)c1C | 3% | -32% | 7% | -2% | 89µM* | 13µM*
Nc1ccc(OCCCc2c(N)nc(N)nc2N)cc1 | 7% | -35% | 1% | 2% | 56µM* | u
CCCCC(c1nnnn1CCOC)N1CCN(c2cccc(OC)c2)CC1 (stereo not given) | u | 50µM* | 14% | u | 1%[11.4 µM] | 45µM*
COc1ccc(C(=O)N2c3ccccc3C=CC2C#N)cc1 (stereo not given) | -13% | -7% | 8% | -16% | -18% | -1%[59 µM]
COc1cc(/C=C/C(=O)Nc2ccc(OC)c(S(=O)(=O)N3CCOCC3)c2)ccc1OC(F)F | -8% | x | 19% | 2% | -22% | x
Nc1c(C(=O)Nc2ccccc2)sc2nc3c(c(-c4ccco4)c12)CCC3 | -28% | 5% | u | 3µM* | u | u
Cc1ccc(NC(=O)C2CC3CCC2C3)c(Cl)c1 (stereo not given) | -29% | x | x | x | x | x
C[N+](C)(C)c1ccc(/C=N/N=C/c2ccccc2)cc1 | 11µM* | x | x | x | x | x
OCCN1CCN(C(=S)c2ccc(Cl)c(Cl)c2)CC1 | -51% | 8% | u | 4.7µM* | 56µM* | 2µM*
Cc1c(NC(=O)C2CCCO2)cccc1[N+](=O)[O-] (stereo not given) | 9% | 7% | 8% | -21% | 3% | 1%[59 µM]
COCCn1c(C)cc(C(=O)CSc2nc3nc(C)cc(C)n3n2)c1C | u | -10% | 1% | -4% | -24% | u
CC(=O)c1ccc(N2CCN(C(=S)NCc3ccco3)CC2)cc1 | -6% | -30% | 3% | -7% | -4% | 56µM*
CCCCc1cc(=O)oc2cc(C)c(CN3CCCC3)c(O)c12 | u | 45µM* | -11% | -26% | 50µM* | -49%[12.7 µM]
COc1ccc(NC(=O)C2=CC(c3ccc4c(c3)OCO4)=NS(=O)(=O)N2C)cc1OC | 5% | 0% | 15% | x | -11% | -9%[59 µM]
Cc1cc(=O)n(C)c(=O)n1CCCCCCN1CCCC1 | u | u | u | -7% | 3.2µM* | 11µM*
CCCCNC(=O)c1ccc2c(c1)N(Cc1ccc(F)cc1)C(=O)c1ccccc1S2=O (stereo not given) | u | -4% | 16% | x | -14% | -14%[59 µM]
COc1ccc(N2CC(C(=O)N[C@@H](C)C(=O)NC3CCCCC3)CC2=O)cc1 (stereo not given in full) | -1% | -4%[57.1 µM] | 30% | -11% | -9% | -10%
Cc1ccc(NC(=O)CN2C(=O)N/C(=C/c3cc(C)n(-c4ccc(C(=O)O)cc4)c3C)C2=O)cc1 | u | 40µM* | -18% | -29% | 79µM* | 28µM*
Cc1sc(NC(=O)CCl)c(C(=O)c2ccccc2)c1C | u | u | u | 27µM* | 20µM* | u
O=C(NCCCN1CCN(c2ccc(F)cc2)CC1)c1cccc(N2CCCC2=O)c1 | 45% | 0% | 19% | -6% | -6% | -8%[59 µM]
COc1cc(CCC(=O)Nc2nnc(-c3cccnc3)s2)cc(OC)c1OC | -11% | -5% | -10% | u | -20% | 40µM*
N#Cc1ccccc1Cn1c(SCC(=O)Nc2ccc(F)cc2)nc2ccccc21 | -19% | -3% | 29% | x | 16% | 11%[59 µM]
O=C(O)CCCC(=O)Nc1ccc(OCc2nc3ccccc3s2)cc1 | u | u | u | 4.2µM* | u | 3.2µM*
SMILES | ALOX12 inh | BAZ2B block | HP1b chromo inh | PLK1 PBD block | JMJD2A Tudor inh | G9a block
Cc1cccc([C@H](NC(=O)OC(C)(C)C)C(=O)OC(C)(C)C)c1 | 7% | 7% | 66% | -6% | 14% | 2%[0.501 µM]
CCn1nc(C)cc1C(=O)N(C)C1CCCN(Cc2ccccc2F)C1 (stereo not given) | 137% | 1% | 43% | 2% | -12% | 86%
O=C(CC1C(=O)NCCN1Cc1ccc(F)cc1Cl)NC1CCCCCCC1 (stereo not given) | 131% | -19% | 21% | -13% | -9% | 45µM*
CS(=O)(=O)N(CC(=O)NCc1ccc(Cl)cc1)C1CCCCC1 | -5% | 5% | u | 3µM* | -35%[11.4 µM] | 12%[59 µM]
CC1CN(C(c2ccco2)c2sc3ncnn3c2O)CC(C)O1 (stereo not given) | u | 5% | 49% | -7% | -13% | 40µM*
CCCN1C(=O)S/C(=C/c2ccc(N3CCOCC3)o2)C1=O | u | u | 20% | 105% | -20% | -111%[12.7 µM]
NC(=O)CC(NC(=O)c1cccc(Br)c1)c1ccc(NC2CCCCCCCCCCC2)c([N+](=O)[O-])c1 (stereo not given) | 1% | -34% | 20% | 6% | -10% | 71µM*
CC(=O)N/C(=C/c1ccc2c(c1)OCO2)C(=O)N1CCOCC1 | u | -38% | 42% | 2% | -3% | 21%[0.501 µM]
Cc1ncsc1CCOC(=O)c1cccnc1 | -22% | 50µM* | 16% | -1% | u | u
Fc1ccc(CSc2ncnc3ccccc23)cc1 | -11% | 142% | 56% | 27µM* | 56% | 74%[59 µM]
CCc1c(C)sc(NC(=O)c2ccncc2)c1C#N | 0% | x | x | x | x | x
CC(C)(C)OC(=O)NCCCCCNC(=O)c1nc[nH]c1C(=O)N1CCc2ccccc2C1 | 6% | x | 61% | -6% | u | x
Cc1cccc(CS(=O)(=O)c2cn(CC(=O)N3CCOCC3)c3ccccc23)c1 | 128% | -17% | 50% | -13% | -9% | 10µM*
Cc1ccc(C2(C(F)(F)F)NC(=O)N3N=C4CCCCCN4C3=C2C#N)cc1 (stereo not given) | u | -1% | 27% | -6% | -12% | -25%
C/C(=N\NS(=O)(=O)c1ccccc1)c1cc(Cl)cc(Cl)c1O | u | u | 5% | -17% | -30% | 45µM*
CCCCNc1c(-c2ccc(OC)c(Sc3ccc(OC)cc3)c2)nc2ccccn12 | x | 40µM* | -16% | -9% | 45µM* | -3%[12.7 µM]
CN1CCN(CCNC(=O)c2ccc(CN3CC(=O)N4CCCCC4C3=O)cc2)CC1 (stereo not given) | -5% | x | x | x | x | x
O=S(=O)(Nc1ncccn1)c1ccc(NC(=S)Nc2ccccc2)cc1 | -94% | -6% | 24% | -27% | -4% | x
CCC1C(=O)NCCN1Cc1nc(-c2ccc(C)s2)oc1C (stereo not given) | -13% | -3% | 27% | -1% | -12% | -3%
Cc1ccc(CN2CCN(/N=C/c3cc(Br)cc(Br)c3O)CC2)c(C)c1 | 19% | 1% | 51% | -9% | -11%[57.1 µM] | 40µM*
O=C(N/C(=C/c1ccco1)C(=O)N1CCCCCC1)c1cccs1 | u | -11% | 5% | -10% | -17% | u
Cc1oc(-c2ccccc2F)nc1Cn1c(SCc2ccccc2F)nc2ccncc21 | -13% | u | -1% | x | u | 13µM*
COc1cc(/C=N/NC(=O)NC2CCCCC2)cc(OC)c1O | -2% | -14% | -6% | -20% | -18% | 50µM*
COC(=O)C(N)Cc1ccc(O)c(O)c1 (stereo not given) | 6.3µM* | -31% | 0% | -4% | -15% | u
O=C(CN1CCCC1)Nc1ccc(F)cc1 | -4% | -29% | 26% | -8% | -10% | x

Source: PubChem (National Center for Advancing Translational Sciences (NCATS))
